# High-throughput results deposited in PubChem BioAssay by several laboratories.
# Compounds with a hit are over-represented: about 2.5% of the library has one in this group of screens.
# rCAG RNA binder = binds r(CAG) RNA repeats | AID 651821 | inhibition, % at 3 µM | r(CAG) RNA repeat, TO-PRO-1 dye displacement fluorescence | actives 1.3% (n = 370,000);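 active means inhibition above the plate cutoff, the mean of all test compounds on that plate plus 3 SD, cut at about 35% in these data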;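 further: 0% = DMSO alone and 100% = 100 µM mitoxantrone as full dye displacement; higher means more dye released from RNA so lower well fluorescence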
# ABCB6 inh MLPCN = human ABCB6 transporter inhibition; Q9NP58; K562-ABCB6 porphyrin accumulation, flow cytometry, 1 h; stronger effect = lower value; fluorescence ratio to DMSO, % at 10 µM; actives 0.19% (n = 360,000); AID 602162;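 active means fluorescence ratio to DMSO below 75%, the collection mean minus 3 SD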;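 further: signal is porphyrin accumulated inside mitochondria; 100% equals median channel fluorescence of DMSO control wells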
# Exocytosis inh = blocks lytic granule exocytosis; TALL-104 LAMP-1 surface exposure, flow cytometry; cells stimulated with thapsigargin and PMA; actives 0.66% (n = 360,000); inhibition, % at 10 µM;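 active means inhibition above about 55%, limit read from the data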
# PG9 Ab binder = binds the HIV-1 gp120 antibody PG9; TR-FRET gp120-PG9 antibody binding; actives 0.43% (n = 360,000); inhibition, % at 6.7 µM; AID 624416; in the data active means inhibition above about 8.5%
# Numbers without * were called inactive; x = no result given.
SMILES,rCAG RNA binder,ABCB6 inh MLPCN,Exocytosis inh,PG9 Ab binder
COc1ccc(C(=O)/C=C/c2ccc(O)cc2)c(O)c1CC=C(C)C,53*,98,0,-2
O=C(Nc1ccccc1Cl)c1ccc2c(=O)n3c(nc2c1)CCC3,1,105,0,1
CCCCCCCCN1C(=O)[C@H](CC(=O)NCCc2ccccc2OC)C[C@@]2(C(=O)OC)CC(C)(C)CC=C12,7,x,-1,-2
Cc1ccc(/C=C/C(=O)NC2CCCCCCC2)o1,8,96,58*,2
O=C(O)c1ccc(NS(=O)(=O)c2ccc(Cl)c(C(=O)Nc3ccccc3)c2)cc1,3,93,0,-2
CCOC(=O)C1=C(C)NC(SCC(N)=O)=C(C#N)C1c1cccs1 (configuration not stated),1,112,-4,0
COc1ccc2oc(C(=O)OCC(=O)Nc3ccc(C)c(S(=O)(=O)N4CCOCC4)c3)c(C)c2c1,13,96,4,0
CCCC(C)c1nnc(NC(=O)c2cc(C(=O)OC)cc([N+](=O)[O-])c2)s1 (configuration not stated),50*,91,0,1
O=C(C[C@H]1C/C=C\C[C@H](NC(=O)OCC2c3ccccc3-c3ccccc32)C(=O)OC[C@H]2CCCN2C1=O)NCCO,0,99,59*,-4
Cc1nnc(NC(=O)c2ccc(S(=O)(=O)N3CCc4ccccc4C3)cc2)o1,18,98,4,1
CCCOC1CCCN(C(=O)c2ccc3oc(C(C)C)nc3c2)C1 (configuration not stated),-11,90,-16,-2
CCOC(=O)/C(=C\c1ccc(C)cc1)NC(=O)c1ccccc1,-2,70*,-1,1
c1ccc(-c2cc3c(ccc4nonc43)nn2)cc1,-1,97,-2,0
Cc1ccc(SC2=C(Sc3ccc(C)cc3)C(=O)c3ccccc3C2=O)cc1,12,113,93*,1
CCCCCCCCN1C(=O)[C@@H](CC(=O)NCc2ccc(OC)c(OC)c2)C[C@@]2(C(=O)OC)C1=C[C@H](C(C)C)O[C@@H]2C1CC1,7,x,x,x
CC(=O)Oc1c(I)cc(I)cc1C(=O)Nc1ccc(Cl)cc1,22,94,15,0
COc1ccc(Nc2nc(N)nc(CCl)n2)cc1,3,104,57*,1
O=C(/C=C/c1cccs1)NC(=S)NNC(=O)c1ccccc1O,38*,96,0,0
COc1ccc(Cl)cc1NC(=S)N(Cc1ccccc1C)CC1CCC(C(=O)O)CC1 (configuration not stated),45*,105,1,-1
COc1ccccc1NS(=O)(=O)c1ccc(C)c(C(N)=O)c1,1,89,1,-2
CC(C)N1CCC1(C)C(=O)Nc1nc2ccccc2[nH]1 (configuration not stated),0,98,-3,1
COC(=O)Cc1nnn2c1CC(OC)c1ccccc1-2 (configuration not stated),3,x,x,-1
O=[N+]([O-])c1ccc(N/N=C\c2cccn2-c2ccccc2)nc1,12,163,57*,-1
O=S(=O)(Nc1cc2nc3ccccc3nc2n1Cc1ccccc1)c1ccc(Cl)cc1,15,141,66*,-3
Clc1ccc2c(N/N=C/c3cccc(Br)c3)ccnc2c1,14,95,74*,0
SMILES,rCAG RNA binder,ABCB6 inh MLPCN,Exocytosis inh,PG9 Ab binder
COc1ccccc1NNC(=O)C(O)(c1ccccc1)c1ccccc1,4,99,104*,0
CCOC(=O)/C(C#N)=C/c1cc(C)n(-c2ccc(C)cc2)c1C,1,96,86*,2
O=C(O)CCCCCCCCCCCc1ccccc1,36*,97,-1,0
Cc1ccc(NC(=O)C2CCN(C(=O)c3ccco3)CC2)cc1C,-3,96,-10,0
O=C1/C(=C/c2cccnc2)SC(=S)N1NS(=O)(=O)c1ccccc1,14,100,-5,-3
O=C(/C=C/c1ccco1)Oc1cc(Br)cc(/C=N/NC(=O)c2ccccc2O)c1,19,97,78*,-2
CCN(CC)c1ccc(-n2c(O)c(C=C3N=c4ccccc4=N3)sc2=S)cc1,4,102,-1,0
O=C(O)CSCC(=O)Nc1ccc(-c2nc3ccccc3s2)cc1,39*,99,13,1
